Each structure is given as a SMILES string. Where “and” joins values, the source holds several entries; their conditions need not be identical. Identical values can stand only once. Inconclusive results are not listed. A call without a number means that no potency is given here. More than one record can exist for a structure, and the calls need not agree. Calls of active or inactive are those of the source. Calls follow the shape of the dose curve; as a rule, active = well fitted cell-killing curve with a large enough effect in the repeat runs; inconclusive = weak or mixed curves, or effect the other way; inactive = flat fitted curve, though single readings scatter.
Also: nearly all actives have a fitted effect of over 50% in size.

The first test is described as follows: qHTS RealTime-Glo MT Cell Viability Assay in HEK293 cells - 24 hour (AID 1224886). Also: top concentration of the series differs between compounds. To be noted: RealTime-Glo luminescence; series mostly up to 76.8 µM. The method in brief: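 Reads taken at 0, 8, 16, 24, 32 and 40 h from the same wells. HEK293 cells (600/well) carried RealTime-Glo reagents from seeding, with compound added after a 5 h settle at 37 C.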
Regarding `Cc1cc(Cl)ccc1OCC(=O)O`, the Potency entry was “inactive”.

In the case of `O=c1[nH]c(=O)n(Cl)c(=O)n1Cl`, the Potency result was “inactive”.

As for `CCn1cc[n+](C)c1C`, the Potency result is “inactive”.

As to `O=P1(N(CCCl)CCCl)NCCCO1` (centres undefined), the Potency result is “inactive”.

With `OCCOc1ccccc1`, the Potency entry is “inactive”.

Turning to `CCNc1nc(Cl)nc(NCC)n1`, the Potency result is “inactive”.

Turning to `CC(Cl)(Cl)C(=O)O`, the Potency entry was “inactive”.

A further test in a line: qHTS RealTime-Glo MT Cell Viability Assay in HEK293 cells - 8 hour (AID 1224887). Also: potency is read from the fitted curve at half-maximal effect. To be noted: RealTime-Glo luminescence; series mostly up to 76.8 µM. The method in brief:
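HEK293 + NanoLuc + prosubstrate, 600 cells/well; 5 h, 37 C/5% CO2; compound 23 nL in DMSO by pintool; 37 C; luminescence read at 0, 8, 16, 24, 32 and 40 h time points.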
`O=C(O)CCl`: the Potency entry is “inactive”.

In the case of `C=CCOC(Cn1ccnc1)c1ccc(Cl)cc1Cl` (centres undefined), the Potency result is “inactive”.

In the case of `CC(=O)O`, the Potency entry was “inactive”.

With `CCC[N+]1(C)CCCC1`, the Potency entry was “inactive”.

Consider `CCCCCC[n+]1ccccc1`, for which the Potency result was “inactive”.

As for `CCCC[N+]1(C)CCCCC1`, the Potency result is “inactive”.

With `COCC(=O)N(c1c(C)cccc1C)C(C)C(=O)OC` (centres undefined), the Potency entry was “inactive”.

Turning to `Nc1ccccc1`, the Potency entry is “inactive”.

As to `O=S(=O)(O)O`, the Potency entry is “inactive”.

For `C1CCC(NC2CCCCC2)CC1`, the Potency entry was “inactive”.

Consider `CCCn1cc[n+](C)c1`, for which the Potency entry is “inactive”.

Regarding `O=C(O)C(Cl)(Cl)Cl`, the Potency result is “inactive”.

Take `COP(=O)(OC)C(O)C(Cl)(Cl)Cl` (centres undefined): the Potency entry was “inactive”.

In the case of `CN(C)[C@@H]1C(=O)C(C(N)=O)=C(O)[C@@]2(O)C(=O)C3=C(O)c4c(O)cccc4[C@@](C)(O)[C@H]3[C@H](O)[C@@H]12`, the Potency result was “inactive”.

Turning to `O=C(O)C(Cl)Cl`, the Potency entry was “inactive”.

On to `CCOP(=S)(OCC)Oc1ccc2c(C)c(Cl)c(=O)oc2c1`, for which the Potency was 12.4 µM (active) and 38.9 µM (active) and inactive.

Regarding `CC[n+]1ccccc1`, the Potency result was “inactive”.

For `COP(=O)(OC)OC=C(Cl)Cl`, the Potency result is “inactive”.

Turning to `CCCCn1cc[n+](C)c1C`, the Potency result is “inactive”.

As for `CC(=O)[O][Hg][c]1ccccc1`, the Potency was 433 nM (active) and 1.55 µM (active) and 425 nM (active).

Consider `CCCCCCCCCCn1cc[n+](C)c1`, for which the Potency result is “inactive and 1.74 µM (active)”.

For the molecule `O=C(O)COc1ccc(Cl)cc1Cl`, the Potency entry was “inactive”.

As to `CC[N+](CC)(CC)CC`, the Potency result was “inactive”.

As for `CCCCn1cc[n+](C)c1`, the Potency result was “inactive”.

Regarding `C[C@]12CCC(=O)C=C1CC[C@@H]1[C@@H]2CC[C@]2(C)C(=O)CC[C@@H]12`, the Potency entry is “inactive”.

As for `Cc1cc(Cl)ccc1OCC(=O)O`, the Potency result is “inactive”.

For the molecule `O=c1[nH]c(=O)n(Cl)c(=O)n1Cl`, the Potency entry was “inactive”.

As for `CCn1cc[n+](C)c1C`, the Potency entry is “inactive”.

Regarding `O=P1(N(CCCl)CCCl)NCCCO1` (centres undefined), the Potency entry is “inactive”.

In the case of `OCCOc1ccccc1`, the Potency result was “inactive”.

Regarding `CCNc1nc(Cl)nc(NCC)n1`, the Potency entry is “inactive”.

On to `CC(Cl)(Cl)C(=O)O`, for which the Potency result was “inactive”.

The values are drawn from PubChem BioAssay (Tox21).
